# High-throughput results from PubChem BioAssay.
# Pol III holo inh – blocks replication by bacterial DNA polymerase III holoenzyme; reconstituted DNA polymerase III holoenzyme replication, biochemical; Potency, µM (doses to about 57.1 µM), for the others: at the highest dose activity change, negative = inhibition; hit rate 0.25% among 71,000; AID 603; also: potency is read from the fitted curve at half-maximal effect; % is scaled to controls: 0 for no effect and ±100 for the full control effect
#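 Reconstituted *E. coli* holoenzyme (0.35 nM Pol III, 1 nM beta, 154 nM SSB, 2 nM primase) was preincubated with compound for 15 min at RT. Synthesis on 1.4 nM ssM13Gori ran 35 min, then was stopped with PicoGreen/EDTA and read as dsDNA fluorescence.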
# YjeE inh – YjeE (TsaE) inhibition, E. coli; P0AF67; purified YjeE enzyme, qHTS inhibition assay; Potency, µM; hit rate 0.05% among 71,000; AID 605
#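 Purified YjeE (10 uM) with BODIPY Texas Red-labeled ADP probe (2 uM); compounds pin-transferred, 15 min at room temperature. Binding inhibition read as decreased fluorescence polarization; ADP titration as control.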
# BRCT PPI green – BRCA1 BRCT-phosphoprotein interaction inhibition; P38398; BRCA1 BRCT-phosphopeptide binding, green fluorescence polarization; Potency, µM (titrated, usually from 76.9 µM), without a hit: at the top dose activity change, negative = inhibition, usual class: inhibitors; hit rate 0.05% among 75,000; AID 875;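 also: potency is read from the fitted curve at half-maximal effect; plate controls were peptide without protein for full effect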
# Target sequence (P38398 whole entry, looked up): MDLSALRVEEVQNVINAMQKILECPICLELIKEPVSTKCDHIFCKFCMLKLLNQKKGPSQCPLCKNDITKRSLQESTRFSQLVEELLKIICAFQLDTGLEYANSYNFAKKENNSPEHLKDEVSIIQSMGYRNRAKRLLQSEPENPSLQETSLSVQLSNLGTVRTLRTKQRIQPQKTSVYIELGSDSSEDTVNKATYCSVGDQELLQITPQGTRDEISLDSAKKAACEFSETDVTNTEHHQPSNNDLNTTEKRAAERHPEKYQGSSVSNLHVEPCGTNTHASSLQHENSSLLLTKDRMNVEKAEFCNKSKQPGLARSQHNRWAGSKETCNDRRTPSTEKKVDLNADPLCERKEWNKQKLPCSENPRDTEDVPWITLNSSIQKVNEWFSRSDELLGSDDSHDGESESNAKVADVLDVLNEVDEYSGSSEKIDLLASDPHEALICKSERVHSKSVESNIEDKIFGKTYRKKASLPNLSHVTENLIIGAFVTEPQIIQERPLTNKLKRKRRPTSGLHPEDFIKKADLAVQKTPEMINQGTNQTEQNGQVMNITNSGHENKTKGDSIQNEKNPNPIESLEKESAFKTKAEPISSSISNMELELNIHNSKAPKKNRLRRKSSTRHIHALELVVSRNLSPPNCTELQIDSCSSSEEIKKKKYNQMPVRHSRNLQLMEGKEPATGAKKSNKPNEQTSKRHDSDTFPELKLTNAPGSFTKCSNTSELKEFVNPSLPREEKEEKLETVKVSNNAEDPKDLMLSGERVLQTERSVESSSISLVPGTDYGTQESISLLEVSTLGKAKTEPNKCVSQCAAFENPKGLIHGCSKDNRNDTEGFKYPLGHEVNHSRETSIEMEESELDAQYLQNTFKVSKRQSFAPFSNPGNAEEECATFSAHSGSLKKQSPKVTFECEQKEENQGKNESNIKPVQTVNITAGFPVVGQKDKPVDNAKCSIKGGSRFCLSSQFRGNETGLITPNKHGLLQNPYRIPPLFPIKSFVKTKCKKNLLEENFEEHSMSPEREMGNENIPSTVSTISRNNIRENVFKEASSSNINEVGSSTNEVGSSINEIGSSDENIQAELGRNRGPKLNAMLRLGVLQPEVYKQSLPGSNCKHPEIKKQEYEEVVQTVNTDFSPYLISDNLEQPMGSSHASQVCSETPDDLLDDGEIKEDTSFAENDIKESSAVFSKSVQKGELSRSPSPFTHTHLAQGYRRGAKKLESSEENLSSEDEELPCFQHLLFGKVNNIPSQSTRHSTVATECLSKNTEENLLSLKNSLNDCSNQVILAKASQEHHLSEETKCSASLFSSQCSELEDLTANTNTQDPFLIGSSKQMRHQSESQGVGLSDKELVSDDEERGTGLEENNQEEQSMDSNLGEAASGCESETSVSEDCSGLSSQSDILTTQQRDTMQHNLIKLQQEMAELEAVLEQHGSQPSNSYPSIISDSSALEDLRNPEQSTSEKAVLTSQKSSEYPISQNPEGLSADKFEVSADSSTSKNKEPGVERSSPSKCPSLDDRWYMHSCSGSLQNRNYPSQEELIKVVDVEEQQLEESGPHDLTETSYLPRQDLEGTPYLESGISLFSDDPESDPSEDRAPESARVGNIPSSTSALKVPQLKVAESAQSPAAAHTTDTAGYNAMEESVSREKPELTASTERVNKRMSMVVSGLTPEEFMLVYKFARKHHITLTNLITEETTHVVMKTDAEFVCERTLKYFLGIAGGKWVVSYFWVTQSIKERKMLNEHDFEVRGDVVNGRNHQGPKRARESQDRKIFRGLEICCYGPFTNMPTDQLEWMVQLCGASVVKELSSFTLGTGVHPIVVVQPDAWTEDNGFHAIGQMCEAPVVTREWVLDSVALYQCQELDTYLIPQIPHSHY
#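 Compounds were incubated for 12 min at room temperature with a complex of 100 nM fluorescein-tagged pBACH1 decapeptide and 250 nM His-tagged BRCT protein. Buffer was phosphate pH 7.3 with EDTA, DTT and Tween 20. Disruption of binding lowers the polarization signal.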
# BRCT inh red – disrupts BRCA1 BRCT binding to phosphoprotein, red fluorophore readout. P38398. BRCT-phosphopeptide binding, red fluorescence polarization. Potency, µM (doses to about 76.9 µM), inactives show at the top dose activity change, negative = inhibition, hits mostly inhibitors. hit rate 0.03% among 75,000. AID 892; also: % is scaled to controls: 0 for no effect and ±100 for the full control effect
#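 Rhodamine-labelled pBACH1 10-mer (100 nM) bound to BRCT domain (100 nM) at pH 7.3; compounds incubated 12 min room temperature, polarization read. Free peptide defines full inhibition; unlabelled decapeptide titrated as control.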
# ERK AVP block – vasopressin-driven ERK pathway inhibition | HEK293-V1b, vasopressin-stimulated pERK AlphaScreen | Potency, µM (series often up to 57.5 µM), for the others: top-dose activity, negative = inhibition, hits mostly inhibitors | hit rate 0.99% among 72,000 | AID 995; also: potency is read from the fitted curve at half-maximal effect; % is scaled to controls: 0 for no effect and ±100 for the full control effect; nearly all actives have a fitted effect of over 55% in size
#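 Phosphorylated ERK1/2 detected via AlphaScreen bead proximity in lysates of V1b-expressing HEK293 cells given 25 nM vasopressin for 5 min after 30 min compound exposure (37 °C). AC50 from Hill equation; basal DMSO 0%, vasopressin 100%.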
# * marks the source's active call; other numbers are inactive results; i = inactive; ? = inconclusive; / = no result given; ! = not confirmed by another sample; [ ] = remark or other dose. A selection: hits, their analogues and other compounds. The true share with any hit is near 1.2%. Calls follow the shape of the dose curve; as a rule, active = well fitted curve in the direction sought with a large enough effect; inconclusive = small, poorly fitted or top-dose-only effect, or another doubt; inactive = no such curve, though single readings can be large; an effect the other way counts as inactive or inconclusive.
SMILES,Pol III holo inh,YjeE inh,BRCT PPI green,BRCT inh red,ERK AVP block
O=C(Oc1ccccc1)c1ccc(-n2cnnn2)cc1,-6.3%,i,0.4%,-1.2%,-7.9%
Cn1c(-c2cccc(Br)c2)cnc1NCc1cccnc1,-6.5%,i,-0.8%,0.4%,-18.0%
N#CCCn1c(=O)cnc2cnc(N3CCNCC3)nc21,-6.4%,i,-1.7%,-1.2%,-5.8%
COc1cccc2c1C(=O)c1c(O)c3c(c(O)c1C2=O)C[C@@](O)(C(=O)CO)C[C@@H]3O[C@H]1C[C@H](N)[C@H](O)[C@H](C)O1,/,/,9.7%,10µM*,?
Nc1ncnc2c1c(-c1ccc(Oc3ccccc3)cc1)cn2C1CCCC1,2.3%,i,8.6%,-2.4%,7.94µM*
N#Cc1cccc(-c2nc3cnc(Oc4cccc(Cl)c4)nc3n(C3CC3)c2=O)c1,-3.3%,i,0.8%,-0.3%,?
Clc1ccccc1C(c1ccccc1)(c1ccccc1)n1ccnc1,-3.7%[25.6 µM],i,-1.1%[3.08 µM],-1.0%,25.1µM*!
N[C@@H](Cc1cc(-c2ccc(Cl)cc2Cl)cc(CP(=O)(O)O)c1O)C(=O)O,31.6µM*,i,-12.2%,-5.6%,?
COc1cc(C2Nc3cccc4cccc(c34)N2)cc(OC)c1O,-0.1%,i,-4.3%,-2.1%,0.7%
CCC(=O)N1CCN(c2ccc(NC(=O)c3cc4ccccc4o3)cc2Cl)CC1,-2.5%,i,-0.5%,0.5%,31.6µM*
CCOc1ccc(-c2cc(C(=O)N/N=C/c3ccc(O)c(OC)c3)[nH]n2)cc1,/,/,-2.7%,1.0%,/
COc1cccc2c1C(=O)c1c(O)c3c(c(O)c1C2=O)C[C@](O)(C(C)=O)C[C@H]3O[C@@H]1C[C@H](N)[C@H](O)[C@H](C)O1,2µM*,i,7.3%[34.4 µM],?,-0.1%[25.7 µM]
O=[N+]([O-])c1ccc(-c2nc(-c3ccc(F)cc3)c(-c3ccncc3)[nH]2)cc1,/,/,1.9%,-1.6%,20µM*
CCCCn1c(NCc2ccccc2O)nc2ccccc21,0.9%,i,-0.3%,0.7%,25.1µM*
O=C(O)C1Nc2c(C(=O)N3CCOCC3)cccc2C2C=CCC12 (configuration not stated),-24.4%,i,-1.4%,-6.8%,-15.0%
Cc1ccccc1OC[C@H](O)CO,-6.8%[25.6 µM],i,-1.2%[34.4 µM],-1.8%[34.4 µM],-12.9%[25.7 µM]
N#CC(=NCCO)C1=C(O)c2ccccc2C1=O,1.0%[11.4 µM],i,0.5%[15.4 µM],0.0%[15.4 µM],19.1%[11.5 µM]
COC(=O)c1ccc(NC(=O)C2CCCN2S(=O)(=O)c2ccc(OC)cc2)cc1 (configuration not stated),5.8%,i,-0.1%,1.9%,-28.3%
CNC1=C(Br)C(=O)c2ccncc2C1=O,-12.7%,i,-1.7%,-0.1%,?
Cc1nc(N2CCN(Cc3nc4ccccc4[nH]3)CC2)c2oc3ccccc3c2n1,7.6%,i,3.6%,-4.2%,?
O=c1oc(-c2ccco2)nc2ccccc12,-7.4%,i,2.6%,-0.5%,9.2%
CCSC1=NC(=O)/C(=C2/C=Cc3ccccc3N2CC)S1,-4.0%,i,0.5%,0.1%,25.1µM*
O=C(Nc1ccc(N2CCN(C(=O)c3ccco3)CC2)c(Cl)c1)c1cc2ccccc2o1,-4.6%,i,1.3%,0.1%,7.94µM*
COc1ccc(-n2c(C)c(C(C)=O)c(C(C)=O)c2C)cc1OC,-5.3%,i,1.4%,-0.9%,31.6µM*
COc1ccc(S(=O)(=O)N2CCC(C(=O)Nc3cccc(Cl)c3)CC2)cc1OC,/,/,-0.3%,0.3%,/
SMILES,Pol III holo inh,YjeE inh,BRCT PPI green,BRCT inh red,ERK AVP block
COc1ccc(Cl)cc1NS(=O)(=O)c1ccc(S(=O)(=O)N2CCCC2)cc1,0.7%,i,2.6%,-1.6%,25.1µM*
COc1ccc(S(=O)(=O)N2c3ccc(Cl)cc3[C@](O)(c3ccccc3Cl)[C@@H]2C(=O)N2CCC[C@H]2C(N)=O)cc1OC,/,/,-2.6%,1.1%,3.98µM*
O=C1CC(=O)N(Cc2cccs2)C(=O)N1,-10.3%,i,11.4%,0.5%,26.4%
COc1ccc(CCNc2ncnc3c2oc2ccccc23)cc1OC,-7.7%,i,-1.8%,1.2%,31.6µM*
CN(C)Cc1ccccc1-c1nc(N(C)C)c2ccccc2n1,-6.5%,i,1.5%,-0.1%,-1.4%
CC(C)C(c1nnnn1Cc1ccco1)N1CCN(c2nc3ccccc3s2)CC1 (configuration not stated),-1.9%,i,0.8%,-1.7%,2µM*
Cc1cc(N2CCN(S(=O)(=O)c3ccccc3)CC2)c2ccccc2n1,1.0%[11.4 µM],i,-1.2%,0.0%,31.6µM*
Nc1c(C(=O)OCC2CCCO2)c2nc3ccccc3nc2n1-c1ccc2c(c1)OCCO2 (configuration not stated),2.5%,i,-2.7%,0.0%,20µM*
Cc1csc(NC(=O)CSCC(=O)Nc2ccccc2)n1,-6.3%,i,1.9%,-1.6%,31.6µM*
Cc1cnc(CNc2cc(-c3ccccc3Cl)ncn2)cn1,-2.8%,i,-2.9%,0.1%,-20.8%
COc1cccc(OC)c1/C(O)=C(\C#N)c1nc2ccccc2[nH]1,-1.6%,i,0.1%,1.0%,15.2%
N[C@H](CS(=O)O)C(=O)O,1.8%,i,/,/,/
O=C(O)c1cc2c(cc1S(=O)(=O)O)[C@H]1[C@@H]([C@H]3[C@H]2[C@@]2(Cl)C(Cl)=C(Cl)[C@]3(Cl)C2(Cl)Cl)[C@]2(Cl)C(Cl)=C(Cl)[C@@]1(Cl)C2(Cl)Cl,-1.5%[11.4 µM],i,-5.0%[15.4 µM],-6.0%[15.4 µM],15.7%[11.5 µM]
CCOc1cccc(C(=O)Nc2cccc(-c3nc4ncccc4o3)c2C)c1,-5.5%,i,1.4%,-2.0%,12.6µM*
Cc1ccc2c(c1C)NC(C(=O)O)C1CC=CC21 (configuration not stated),25.1µM*,i,-18.9%,-24.9%,-27.9%
Cn1c(-c2ccc(F)cc2)cnc1NCc1ccccc1,?,i,-2.2%,-0.3%,25.1µM*
O=c1cc(-c2ccc(O)c(O)c2)oc2ccccc12,/,/,-2.4%[3.08 µM],1.9%,7.94µM*
COc1ccc(CC(=O)Nc2cccc(-c3nnc(-c4ccc(C)cc4)o3)c2)cc1OC,-11.1%,i,-0.9%,1.4%,7.94µM*
O=c1cc(-c2ccccc2O)oc2c(O)c(O)ccc12,0.501µM*,i,-2.0%,-0.6%,-4.3%
COc1ccc(-c2nc3cnc(OC)nc3n(C[C@H]3CCCO3)c2=O)cc1,-3.9%,i,0.0%,-0.9%,-10.3%
COc1ccccc1S(=O)(=O)Cc1ccc(C(=O)N2CCN(c3ccc(C)cc3)C(C)C2)o1 (configuration not stated),4.6%,i,0.4%,-1.2%,25.1µM*
CS(=O)(=O)Nc1cccc(-c2ccc3ncnc(NC4CC4)c3c2)c1,-6.3%,i,-2.4%,3.2%,?
CCOC(=O)c1[nH]c2c(c1C)C(=O)CC(c1ccc(F)cc1)C2 (configuration not stated),-3.3%,i,-2.8%,-4.1%,/
